# This is a sample that favours compounds with a hit; in the whole collection about 7.9% have one here.
# LASV entry inh = Lassa virus entry inhibition | Potency, µM (titrated, usually from 37.9 µM), without a hit: at the highest dose activity change, negative = inhibition, actives largely listed as inhibitors | 1.2% of 300,000 active | Lassa virus pseudotype entry inhibition, cell reporter; calls by dose curve; tested in HEK293 cells; also: potency is read from the fitted curve at half-maximal effect; nearly all actives have a fitted effect of over 50% in size
# HCV inh = HCV inhibition; 3.4% of 340,000 active; Potency, µM (series often up to 41.8 µM), for inactives: top-dose activity change, negative = inhibition, hits mostly inhibitors; Huh7.5.1 HCVcc-Cre infection, luciferase reporter, 44 h; active = well fitted inhibition curve with a large enough effect; inconclusive = small, poorly fitted or top-dose-only effect, or another doubt; inactive = no such curve, though single readings can be large or run the other way; also: potency is read from the fitted curve at half-maximal effect
#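 Infectious HCV cell culture screen: compound-treated cells (1,000/well, pre-plated 4 h) are infected with HCVcc-Cre at roughly 0.5 moi and grown 44 h. Infection is quantified by luciferase signal after 15 min substrate incubation at room temperature.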
# HCMV inh = blocks human cytomegalovirus replication | HFF cells, HCMV-luciferase reporter, 72 h; stronger effect = lower value | activity change, negative = inhibition, % at 57.5 µM | 4.5% of 410,000 active; in the data active = activity change below about -60%; inconclusive = no clear call, values can overlap the other calls; inactive = above about -39%
#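 Human foreskin fibroblasts infected with luciferase-reporter HCMV at MOI 1 PFU/cell, compounds at two doses. Luciferase measured 72 h post infection; normalized to buffer-only basal and Salinomycin (10uM) controls.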
# FMDV antiviral = foot and mouth disease virus antiviral activity; 1.2% of 410,000 active; AID 1159524; FMDV antiviral cell-based qHTS; Potency, µM (series often up to 57.9 µM), for inactives: top-dose activity change, negative = inhibition, usual class: inhibitors; calls by dose curve; tested in HEK293T cells; also: read-out not given here; potency is read from the fitted curve at half-maximal effect; nearly all actives have a fitted effect of over 45% in size
# Marburg entry inh = blocks Marburg virus binding to or entry into cells. Marburg virus pseudotyped entry inhibition, cell reporter. 1.8% of 300,000 active. AID 540276. Potency, µM (series often up to 37.8 µM), for the others: at the highest dose activity change, negative = inhibition, actives largely listed as inhibitors; calls by dose curve; tested in HEK293 cells; also: potency is read from the fitted curve at half-maximal effect
# Numbers without * were called inactive; ? = inconclusive; nt = no result shown; [ ] = dose if it differs, or a comment. % is scaled to controls: 0 for no effect and ±100 for the full control effect.
SMILES,LASV entry inh,HCV inh,HCMV inh,FMDV antiviral,Marburg entry inh
Cc1cc(Nc2ccccc2)n2nc(C)c(-c3ccccc3)c2n1,nt,?,-18.0,24.8%,nt
O=C(Nc1ccc2[nH]c3c(c2c1)CCCC3)c1ccco1,0.5%,12.6µM*,-23.8,7.4%,?
CC(NC(=O)c1ccc2ccccc2n1)c1ccc(Br)cc1 (stereo not given),5.62µM*,-21.2%,17.3,-5.6%,?
c1ccc(CCNc2nc(-c3ccccn3)nc3ccccc23)cc1,?,2.82µM*,-103.4*,?,?
Oc1[nH]c2ccccc2c1N=NC(=S)NCC1CCCO1 (stereo not given),?,?,7.6,-8.5%,-28.0%
Oc1ccc(C[C@@H](CN2CCCC2CN2C(=S)NC[C@@H]2Cc2ccccc2)N2C[C@H](Cc3ccccc3)N(CC3CCCCC3)C2=S)cc1 (stereo not given in full),nt,nt,-5.5,-12.8%,nt
CN(C1CCCCC1)S(=O)(=O)c1ccc(NC(=O)c2ccco2)cc1,11.2µM*,2.0%,-35.8,-7.2%,-5.9%
O=S(=O)(/C=C/C=C/S(=O)(=O)c1ccccc1)c1ccccc1,1µM*,8.91µM*,-78.1*,7.94µM*,?
CC1OC(OC2C(CO)OC(OC3C(CO)OC(O)C(O)C3O)C(O)C2O)C(O)C(O)C1NC1C=C(CO)C(O)C(O)C1O (stereo not given),nt,nt,nt,-6.2%,nt
CC(NC(=O)c1ccccc1)C(=O)NNC(=O)c1ccccc1Cl (stereo not given),nt,8.7%,-63.5*,-2.2%,nt
CCNC(=S)Nc1cc2oc3ccccc3c2cc1OC,-20.0%[46.1 µM],22.4µM*,0.0,1.7%,-17.3%[46.1 µM]
Cc1nc2cc(-c3ccc(Cl)cc3)nn2c(NCCN(C)C)c1C,?,17.8µM*,29.5,13.0%,?
Cc1ccc(CNC(=O)C2CCC(=O)N(Cc3ccccc3F)C2)s1 (stereo not given),nt,-18.5%,120.2,6.1%,nt
CCOC(=O)CNc1nc(-c2ccncc2)nc2ccccc12,24.2%,?,67.5,-23.7%,11.2µM*
Cc1ccc(-c2nnn(CC(=O)NC3CCN(Cc4ccccc4)CC3)n2)cc1,5.7%,22.4µM*,-6.1,-9.7%,?
O=C(c1cc2c(Cl)nc3ccccc3c2s1)N1CCCCC1,0.1%[46.1 µM],nt,3.8,56.5%,?
CCNc1sc(C(=O)c2cccs2)c(N)c1-c1nc2ccccc2s1,?,5.01µM*,-80.4*,4.4%,?
Cc1cc(C(=O)NNC(=O)c2c(-c3c(Cl)cccc3Cl)noc2C)no1,6.6%,24.8%,3.5,-7.6%,27.4%
Cc1cc(NCCN2CCCCC2)n2c(nc3ccccc32)c1C#N,nt,7.08µM*,nt,nt,nt
C=CCn1c(O)c(C(CC)=NCc2cc(OC)cc(OC)c2)c(=O)[nH]c1=O,5.8µM*,-31.4%,140.2,-28.9%,?
Cc1cc(C)c(S(=O)(=O)N2CCC3(CC2)OCCN3S(=O)(=O)c2cccs2)c(C)c1,-7.9%,11.2µM*,0.0,22.0%,?
CCC(C)N1C(=O)/C(=C\c2cc3c4c(c2)CCCN4CCC3)C(=O)NC1=S (stereo not given),4.5%,-22.2%,-33.6,31.6µM*,0.9%
Cc1cc(C)nc(N2CCN(c3nc(-c4ccccc4)nc4c3oc3ccccc34)CC2)n1,nt,20.5%,-16.1,?,nt
CCCCC(=O)OCC(=O)N1N=C(c2c[nH]c3ccccc23)C(O)C1c1ccc(OC)cc1 (stereo not given),nt,?,-60.8*,-36.9%,nt
Cc1ccc(S(=O)(=O)N2CCC(C(=O)NNC(=O)c3ccccc3O)CC2)cc1C,-12.3%,?,-15.3,3.2%,8.4%
SMILES,LASV entry inh,HCV inh,HCMV inh,FMDV antiviral,Marburg entry inh
CCCCc1cc(=O)oc2cc(C)c3c(C(C)(C)C)coc3c12,5.6%[46.1 µM],nt,4.3,-10.6%,12.9%[46.1 µM]
O=C(NNc1c([N+](=O)[O-])cc(C(F)(F)F)cc1[N+](=O)[O-])c1ccco1,nt,4.1%,-11.4,31.6µM*,nt
CCOC(=O)c1sc(NCc2ccco2)c(-c2nc3ccccc3s2)c1N,-13.9%,10µM*,94.2,2.8%,1.3%
CC1CN(CCCSc2ccc(Cl)cc2)CC(C)O1 (stereo not given),-6.6%,12.6µM*,-2.8,-21.6%,-24.6%[46.1 µM]
Cc1c(Br)c([N+](=O)[O-])nn1CC(=O)Nc1c(C)n(C)n(-c2ccccc2)c1=O,nt,3.5%,-102.0*,-5.0%,nt
Cc1nn(C(C)C(=O)c2cccc(Cl)c2)c(C)c1[N+](=O)[O-] (stereo not given),5.4%,-6.2%,-7.4,-12.3%,2.6%[46.1 µM]
Cc1c(Cl)cccc1NC(=O)C(=O)NCCc1csc(-c2cccc(F)c2)n1,-2.0%[46.1 µM],nt,-10.0,11.9%,nt
CCOc1ccc(CCNC(=O)CCc2cn(Cc3ccc(C)cc3)c3ccccc23)cc1,2.4%[46.1 µM],nt,-20.0,-12.0%,nt
O=C(NC1CCCCC1)C(c1ccncc1)N(Cc1ccccc1)C(=O)c1ccc(-c2ccccc2)[nH]1 (stereo not given),?,12.6µM*,-32.2,16.0%,?
CCOc1ccc(NS(=O)(=O)c2ccc(C(=O)NCc3ccncc3)cc2)cc1,-9.5%[46.1 µM],7.08µM*,-21.8,4.7%,-19.4%
COc1cccc2c1Oc1ncccc1N(C(=O)CCC(=O)NCCC(C)C)C2,17.3%[46.1 µM],nt,9.3,-13.5%,nt
COc1ccc(NC(=O)C2CC23CCN(Cc2cccc4ncccc24)CC3)cc1Cl (stereo not given),nt,nt,nt,-18.3%,nt
O=C(Cn1c(-c2cccs2)cc2ccccc21)NCCCN1CCN(c2ccc(F)cc2)CC1,7.0%[46.1 µM],nt,-31.2,-18.2%,nt
CCc1nn2c(=O)cc(COC(=O)c3cccc(NC(=O)COc4ccccc4F)c3)nc2s1,?,nt,86.1,25.2%,nt
O=C(Nc1nccs1)c1ccc2ccccc2n1,8.91µM*,-14.8%,106.5,21.2%,?
C[C@@H](NCCCn1cnc2c(OCc3ccccc3)ncnc21)c1cccc2ccccc12,nt,?,-31.2,-26.5%,nt
Cc1cccc(CN2C(=O)[C@H]3Cc4c([nH]c5ccccc45)C(C)(C)N3C2=O)c1,nt,nt,37.1,35.5µM*,nt
CNc1cc(Cl)c2nonc2c1[N+](=O)[O-],?,?,-98.9*,12.6µM*,?
N#C/C(=C\Nc1ccc2cn[nH]c2c1)c1nc(-c2ccc(Cl)cc2)cs1,-2.0%,?,?,-24.4%,?
O=C(O)CCN1c2ccccc2Sc2ccccc21,nt,5.1%,35.4,-3.5%,nt
CCOC(=O)c1ccccc1NC(=O)CN1C(=O)CC(c2ccco2)Sc2ccccc21 (stereo not given),nt,nt,-29.0,40.7%,?
Clc1ccc(C(c2ccccc2)c2c[nH]c3ccccc23)s1 (stereo not given),-0.1%[46.1 µM],nt,-66.6*,0.0%,nt
O=C(Nc1cccc(Cl)c1)N(CCN1CCOCC1)Cc1cccc(Cl)c1,10.3%,?,-26.6,nt,-11.2%
CCOCCc1nn2c(=O)cc(CSCC(=O)Nc3cc(C)cc(C)c3)nc2s1,?,0.2%,-61.6*,0.9%,-10.8%[46.1 µM]
O=C1CCC[C@H]2[C@@H](Cc3ccccc3)[C@@H](NS(=O)(=O)c3ccc(-c4ccccc4)cc3)CC[C@]23CCCN13,nt,nt,-32.8,nt,nt
COc1cccc(NC(=O)c2ccc3c(c2)N(C)CCS3)c1,nt,10µM*,-37.5,12.5%,nt
NS(=O)(=O)c1ccc(Nc2nc(-c3ccc(F)cc3)cs2)cc1,-0.6%,?,-26.9,?,?
O=C(COc1cccc(Cl)c1)Nc1ccc2c(c1)CCC2,7.7%,?,-65.8*,23.2%,-2.0%
CCc1ccc2c(c1)CCCN2C(=O)c1ccccc1C(=O)O,-6.1%,10µM*,-24.6,-1.8%,?
